Data reported in PubChem BioAssay AID485364 (National Center for Advancing Translational Sciences (NCATS), 2010).
Among all 360,000 compounds or so, about 11,000 (3.1%) were called active. A call without a number means that no potency is given here. Inconclusive results (about 4%) are left out. Calls come from the whole dose curve; as a rule, active = well fitted inhibition curve with a large enough effect; inconclusive = small, poorly fitted or top-dose-only effect; inactive = no such curve, though single readings can be large or run the other way. Many of the other results were omitted from the sample, so actives are more common in it than they were.

target: Schistosoma mansoni thioredoxin glutathione reductase (TGR) (UniProt Q962Y6); assay: qHTS Assay for the Inhibitors of Schistosoma Mansoni Peroxiredoxins; conditions: purified TGR, DTNB reduction, TNB absorbance 405 nm; series mostly up to 114 µM; note: nearly all actives have a fitted effect of over 60% in size
Method in brief: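 Kinetic colorimetric format: TGR-catalysed, NADPH-driven DTNB reduction monitored via TNB absorbance. Enzyme dispensed at 20 nM; compound exposure 15 min at room temperature before reaction start.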
Potency is the fitted concentration of half-maximal effect.

SMILES | Potency
Cc1ccc(Cn2c(=O)n(Cc3nc(-c4ccccc4)no3)c(=O)c3cc4c(cc32)OCO4)cc1 | inactive
Cc1ccc(S(=O)(=O)NCc2nc3nc(C)cc(C)n3n2)cc1 | inactive
Cc1cc(NC(=O)CC(C)C)cc(-c2nc3ncccc3o2)c1O | inactive
CC(NC(=O)CCc1cn(Cc2ccccc2Cl)c2ccccc12)c1ccccc1 (stereo unspecified) | inactive
CCCSc1ncc(Cl)c(C(=O)Nc2sc3c(c2C(=O)NCCOC)CCCC3)n1 | inactive
O=C(Nc1ccc(C(=O)O)cc1)/C(=C\c1ccccc1)NC(=O)c1ccc(Br)cc1 | inactive
Cc1ccc(NC(=O)Cn2c(=O)n(-c3ccccc3)c(=O)c3c4c(sc32)CCCC4)cc1 | inactive
COc1ccc(NC(=S)NC2CCS(=O)(=O)C2)cc1 (stereo unspecified) | inactive
CCOc1ccc(Nc2ncnc3scc(-c4ccc(OC)cc4)c23)cc1 | inactive
CCc1nc(-c2cc(S(=O)(=O)N3CCN(c4ccc(OC)cc4)CC3)ccc2OC)no1 | inactive
COC(=O)C(NC(C)=O)(Nc1nc2c(s1)CCCC2)C(F)(F)F (stereo unspecified) | 50.1 µM (active)
COc1ccc(C(=O)CSc2nnc(COc3ccccc3)n2Cc2ccco2)cc1 | 39.8 µM (active)
Cc1ccc2oc(C(=O)Nc3ccc(S(=O)(=O)N4CCCCCC4)cc3)cc(=O)c2c1 | inactive
COc1ccc(CCNC(=O)CCc2c(C)nc3c(c(C)nn3-c3ccc(C)c(C)c3)c2C)c(OC)c1OC | inactive
Cc1ccc(NC(=O)c2ccc3[nH]c(C)cc(=O)c3c2)c(C)c1 | inactive
Cc1ccc(C)c(Cn2c(=O)n(CCC(=O)NCc3ccc4c(c3)OCO4)c(=O)c3sccc32)c1 | inactive
O=C1NC(=O)N(c2ccc(F)cc2)C(=O)/C1=C/c1ccc2c(c1)CCCN2Cc1ccccc1 | 17.8 µM (active)
CSc1ccc(CCNC(=O)c2cnn(-c3ccccc3)c2-n2cccc2)cc1 | inactive
COc1ccc(C(=O)NCc2nnc(SCCOc3ccccc3)n2C)cc1 | inactive
Cn1c(=O)c(=O)n(C)c2cc(NC(=O)c3ccccc3Br)ccc21 | inactive
COc1cc(NS(=O)(=O)c2ccc(NC(=O)CN3C(=O)c4ccccc4C3=O)cc2)ncn1 | inactive
C/C=C\C=C\C(=O)N1CC2(CC(c3cccc(NC(=O)/C(C)=C\C)c3)=NO2)C[C@H]1C(N)=O (stereo partly specified) | 7.94 µM (active)
O=C1CC[C@H](O)CCN1[C@H](CSc1ccc(Br)cc1)Cc1ccccc1 | inactive
COC(=O)c1ccccc1NS(=O)(=O)c1ccc2c(c1)CCCN2C(C)=O | inactive
Cc1cc(NC(=O)C2CCC(CNS(=O)(=O)c3ccc(Br)s3)CC2)ccc1Br (stereo unspecified) | inactive
COc1ccccc1/C=C/C1=NC(=C\N(C)C)/C(=O)O1 | inactive
